From PubChem BioAssay (EPA / NIEHS)
Results filed as inconclusive are left out. The source made the active and inactive calls. The calls were made as follows: active = hit-call score of the fitted dose curve at least 0.9, where 1 is the maximum; inconclusive = response in the unintended direction; inactive = score below 0.9.

Biological target: Cellular tumor antigen p53 (Homo sapiens) (UniProt P04637)
Assay: TOX21_p53_BLA_p2_ratio: Tox21 HCT-116 p53 Agonism Beta-lactamase Assay, Ratio, Phase 2 (AID 2283592)
Procedure, shortened: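 Cleaved-to-uncleaved substrate ratio (460 vs 530 nm) measured in HCT116 cells with an inducible beta-lactamase reporter linked to p53 activity. Compounds incubated 16 h at 37C before 2 h room-temperature CCF4-AM loading.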

Sequence of Cellular tumor antigen p53 (Homo sapiens) (P04637 whole entry, looked up): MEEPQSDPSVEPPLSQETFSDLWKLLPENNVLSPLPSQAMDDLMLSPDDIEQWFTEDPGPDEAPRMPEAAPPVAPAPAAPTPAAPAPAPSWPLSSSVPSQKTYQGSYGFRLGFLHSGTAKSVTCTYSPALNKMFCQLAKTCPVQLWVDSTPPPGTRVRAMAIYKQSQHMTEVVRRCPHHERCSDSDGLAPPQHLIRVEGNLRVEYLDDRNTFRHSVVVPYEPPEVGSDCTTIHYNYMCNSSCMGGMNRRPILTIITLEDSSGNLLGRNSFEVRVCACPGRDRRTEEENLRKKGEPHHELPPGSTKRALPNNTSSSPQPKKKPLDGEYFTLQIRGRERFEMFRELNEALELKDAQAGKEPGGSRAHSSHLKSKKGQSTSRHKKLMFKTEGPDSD

Row | SMILES | outcome | AC50
1 | CNC(=O)c1ccccc1 | inactive | 
2 | C=CCOC(=O)CCCCCCCC | inactive | 
3 | O=C(O)CCC/C=C\C[C@@H]1[C@@H](/C=C/[C@@H](O)COc2cccc(Cl)c2)[C@H](O)C[C@@H]1O | inactive | 
4 | Nc1nc2c(ncn2COC(CO)CO)c(=O)[nH]1 | inactive | 
5 | C[Se]CCC(N)C(=O)O (stereo unspecified) | inactive | 
6 | O=C1NC(=O)c2cc([N+](=O)[O-])ccc21 | inactive | 
7 | C[C@]12CC[C@@H]3c4ccc(O)cc4CC[C@H]3[C@@H]1CC[C@@H]2OP(=O)(O)O | inactive | 
8 | CCC(C)(C)CC | inactive | 
9 | CC(C(=O)O)c1ccc(C(=O)c2cccs2)cc1 (stereo unspecified) | inactive | 
10 | O=S1OCCO1 | inactive | 
11 | CC(Cc1cccc(C(F)(F)F)c1)NCCOC(=O)c1ccccc1 (stereo unspecified) | inactive | 
12 | O=C1CCCC(=O)C1 | inactive | 
13 | C1CSCCS1 | inactive | 
14 | CC(=O)Nc1cccc(N)c1 |  | 84.4 µM (active)

Biological target: Cellular tumor antigen p53 (Homo sapiens) (UniProt P04637)
Assay: TOX21_p53_BLA_p3_ratio: Tox21 HCT-116 p53 Agonism Beta-lactamase Assay, Ratio, Phase 3 (AID 2283596)
Procedure, shortened: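 Cells were seeded at 4000/well, rested 5 h at 37C, then dosed with DMSO compound solutions (217-fold dilution) for 16 h. CCF4-AM substrate was loaded for 2 h at room temperature, and the 460/530 nm emission ratio was fitted for gain of signal versus DMSO.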

Row | SMILES | outcome | AC50
15 | Nc1cccc([N+](=O)[O-])c1 | inactive | 
16 | CCN(CC)CCC(=O)N1c2ccccc2Sc2ccc(C(F)(F)F)cc21 | inactive | 
17 | O=C1c2ccccc2C(=O)C1c1ccc(F)cc1 | inactive | 
18 | N[C@@H](CCC(=O)Nc1ccc([N+](=O)[O-])cc1)C(=O)O | inactive | 
19 | CCCCOC(=O)C(=O)Nc1cccc(-c2nn[nH]n2)c1 | inactive | 
20 | C[N+]1(C)[C@@H]2CC(OC(=O)[C@H](CO)c3ccccc3)C[C@H]1[C@@H]1O[C@@H]12 (stereo partly specified) | inactive | 
21 | O=C(C(=O)c1ccco1)c1ccco1 | inactive | 
22 | N#CSc1ccc(N)c([N+](=O)[O-])c1 | inactive | 
23 | CN1CCN(C2=Nc3ccccc3Sc3ccc(Cl)cc32)CC1 | inactive | 
24 | O=C1c2ccccc2C(=O)c2c1ccc(O)c2O | inactive | 
25 | Cc1c(N=C=O)cccc1N=C=O | inactive | 
26 | O=C(Nc1cccc(C2=NCCN2)c1)Nc1cccc(C2=NCCN2)c1 | inactive | 
27 | C1=CCC2CC=CC2C1 (stereo unspecified) | inactive | 
28 | CC1(C)OC(=O)NC1=O | inactive | 
29 | CCC(CO)(CO)CO | inactive | 
30 | CN1C[C@H]2c3ccccc3Oc3ccc(Cl)cc3[C@@H]2C1 |  | 43.8 µM (active)
31 | CCC(C)(CN(C)C)OC(=O)c1ccccc1 (stereo unspecified) | inactive | 
32 | N[C@H](C(=O)O)[C@@H](O)c1ccc(O)c(O)c1 | inactive | 
33 | NCCCC(=O)O | inactive | 

Row | SMILES | outcome | AC50
34 | FC(F)(F)c1cccc(Cl)c1 | inactive | 
35 | CC(C)C(=O)O | inactive | 
36 | CC(=O)N[C@@H](Cc1ccc(O)cc1)C(=O)O | inactive | 
37 | Cc1ccnc2ccccc12 | inactive | 
38 | CN1CCN(c2c(F)cc3c(=O)c(C(=O)O)cn4c3c2OCN4C)CC1 | inactive | 
39 | C=CCOC(=O)CCCCCCCC | inactive | 
40 | O=C(O)CCC/C=C\C[C@@H]1[C@@H](/C=C/[C@@H](O)COc2cccc(Cl)c2)[C@H](O)C[C@@H]1O | inactive | 
41 | Nc1nc2c(ncn2COC(CO)CO)c(=O)[nH]1 | inactive | 
42 | C[Se]CCC(N)C(=O)O (stereo unspecified) | inactive | 
43 | O=C1NC(=O)c2cc([N+](=O)[O-])ccc21 | inactive | 
44 | C[C@]12CC[C@@H]3c4ccc(O)cc4CC[C@H]3[C@@H]1CC[C@@H]2OP(=O)(O)O | inactive | 
45 | CCC(C)(C)CC | inactive | 
46 | CC(C(=O)O)c1ccc(C(=O)c2cccs2)cc1 (stereo unspecified) | inactive | 
47 | O=S1OCCO1 | inactive | 
48 | CC(Cc1cccc(C(F)(F)F)c1)NCCOC(=O)c1ccccc1 (stereo unspecified) | inactive | 
49 | O=C1CCCC(=O)C1 | inactive | 
50 | C1CSCCS1 | inactive | 
51 | CC(=O)Nc1cccc(N)c1 | inactive | 

Test system: not listed separately
Assay: TOX21_p53_BLA_p4_viability: Viability Assessment in the Tox21 HCT-116 p53 Agonism Beta-lactamase Assay, Phase 4 (AID 2283597);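 also: hits lower the luminescence signal meaning cytotoxicity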
Procedure, shortened: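 Viability is taken as cellular ATP: after 16 h compound exposure of HCT116 cells and a 2 h room-temperature CCF4-AM substrate step, CellTiter-Glo reagent is added and luminescence is measured 30 min later.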

Row | SMILES | outcome
52 | Nc1cccc([N+](=O)[O-])c1 | inactive
53 | CCN(CC)CCC(=O)N1c2ccccc2Sc2ccc(C(F)(F)F)cc21 | inactive
54 | O=C1c2ccccc2C(=O)C1c1ccc(F)cc1 | inactive
55 | N[C@@H](CCC(=O)Nc1ccc([N+](=O)[O-])cc1)C(=O)O | inactive
56 | CCCCOC(=O)C(=O)Nc1cccc(-c2nn[nH]n2)c1 | inactive
57 | C[N+]1(C)[C@@H]2CC(OC(=O)[C@H](CO)c3ccccc3)C[C@H]1[C@@H]1O[C@@H]12 (stereo partly specified) | inactive
58 | O=C(C(=O)c1ccco1)c1ccco1 | inactive
59 | N#CSc1ccc(N)c([N+](=O)[O-])c1 | inactive
60 | O=C1c2ccccc2C(=O)c2c1ccc(O)c2O | inactive
61 | O=C(Nc1cccc(C2=NCCN2)c1)Nc1cccc(C2=NCCN2)c1 | inactive
62 | C1=CCC2CC=CC2C1 (stereo unspecified) | inactive
63 | CC1(C)OC(=O)NC1=O | inactive
64 | CCC(CO)(CO)CO | inactive
65 | CCC(C)(CN(C)C)OC(=O)c1ccccc1 (stereo unspecified) | inactive
66 | N[C@H](C(=O)O)[C@@H](O)c1ccc(O)c(O)c1 | inactive
67 | NCCCC(=O)O | inactive
68 | FC(F)(F)c1cccc(Cl)c1 | inactive
69 | CC(C)C(=O)O | inactive
70 | CC(=O)N[C@@H](Cc1ccc(O)cc1)C(=O)O | inactive
71 | CN1CCN(c2c(F)cc3c(=O)c(C(=O)O)cn4c3c2OCN4C)CC1 | inactive
72 | C=CCOC(=O)CCCCCCCC | inactive
73 | Nc1nc2c(ncn2COC(CO)CO)c(=O)[nH]1 | inactive
74 | C[Se]CCC(N)C(=O)O (stereo unspecified) | inactive
75 | O=C1NC(=O)c2cc([N+](=O)[O-])ccc21 | inactive
76 | C[C@]12CC[C@@H]3c4ccc(O)cc4CC[C@H]3[C@@H]1CC[C@@H]2OP(=O)(O)O | inactive
77 | CCC(C)(C)CC | inactive
78 | CC(C(=O)O)c1ccc(C(=O)c2cccs2)cc1 (stereo unspecified) | inactive
79 | CC(Cc1cccc(C(F)(F)F)c1)NCCOC(=O)c1ccccc1 (stereo unspecified) | inactive
80 | C1CSCCS1 | inactive
81 | CC(=O)Nc1cccc(N)c1 | inactive
